Screens from PubChem BioAssay.
Pol eta inh-1: DNA polymerase eta (human) inhibition; Q9Y253; recombinant Pol eta, fluorescent DNA replication assay; Potency, µM (series often up to 114 µM), hits mostly inhibitors; 390,000 compounds, 1.2% hits; AID 588591
Target sequence (Q9Y253 whole entry, looked up): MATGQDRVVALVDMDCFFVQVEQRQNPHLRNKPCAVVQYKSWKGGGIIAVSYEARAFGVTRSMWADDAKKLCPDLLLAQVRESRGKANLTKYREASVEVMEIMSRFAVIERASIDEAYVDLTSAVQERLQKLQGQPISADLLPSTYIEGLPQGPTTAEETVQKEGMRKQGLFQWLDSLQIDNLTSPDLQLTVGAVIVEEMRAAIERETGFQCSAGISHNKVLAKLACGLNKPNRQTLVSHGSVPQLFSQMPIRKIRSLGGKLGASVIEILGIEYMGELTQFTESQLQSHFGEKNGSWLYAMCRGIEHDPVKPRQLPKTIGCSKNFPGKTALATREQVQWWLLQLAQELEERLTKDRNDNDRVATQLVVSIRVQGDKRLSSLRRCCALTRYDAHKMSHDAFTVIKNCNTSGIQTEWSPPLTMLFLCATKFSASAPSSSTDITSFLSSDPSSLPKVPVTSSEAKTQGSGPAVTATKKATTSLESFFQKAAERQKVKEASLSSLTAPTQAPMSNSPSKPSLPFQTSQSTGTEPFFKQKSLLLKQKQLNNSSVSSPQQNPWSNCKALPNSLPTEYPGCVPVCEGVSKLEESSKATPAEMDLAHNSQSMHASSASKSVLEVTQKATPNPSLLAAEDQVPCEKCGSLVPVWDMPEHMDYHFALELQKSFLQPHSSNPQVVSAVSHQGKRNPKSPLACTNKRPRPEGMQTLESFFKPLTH
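Pol eta at 10 nM preincubated with compounds 15 min at room temperature; reaction started with fluorescent substrate (50 nM final) and read kinetically at 0 and 10 min.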
POLB inh: inhibitors of human DNA polymerase beta; 340,000 compounds, 1.3% hits; P06746; Pol beta primer extension/strand displacement, fluorescence kinetic; Potency, µM (top dose mostly 114 µM), hits mostly inhibitors
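Pol beta (10 nM) was preincubated with compound for 15 min at room temperature. The reaction was then started with 50 nM substrate and read immediately and after a further 10 min at room temperature.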
Pol kappa inh-1: DNA polymerase kappa (human) inhibition; Q9UBT6; Potency, µM (doses to about 107 µM), usual class: inhibitors; 400,000 compounds, 0.53% hits; purified Pol kappa, fluorescent DNA synthesis assay, 10 min
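Kinetic fluorescence screen: compound preincubated 15 min RT with 10 nM enzyme; 50 nM substrate (final) initiates; reads at 0/10 min.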
POLI inh: DNA polymerase iota (human) inhibition; Q9UNA4; Pol iota fluorescent replication assay, 10 min; Potency, µM (titrated, usually from 115 µM), actives largely listed as inhibitors; 390,000 compounds, 1% hits
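Fluorescent replication assay read twice, at 0 min and 10 min after adding 50 nM (final) substrate. Enzyme (10 nM) and compounds were first incubated 15 min at room temperature; enzyme-free buffer wells were negative controls.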
WRN helicase inh: inhibitors of human WRN helicase; Q14191; WRN helicase unwinding, fluorescent forked duplex, kinetic; Potency, µM (highest dose often 114 µM), usual class: inhibitors; 360,000 compounds, 0.46% hits; AID 651768; further: nearly all actives have a fitted effect of over 55% in size
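WRN at 20 nM final was preincubated with compound for 15 min at room temperature; reaction started with 100 nM forked duplex oligonucleotide carrying fluorophore and quencher plus 2 mM ATP (final). Unwinding followed kinetically by red fluorescence (ex 525/em 598 nm).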
FEN1 inhibitor: blocks human flap endonuclease 1. P39748. Recombinant FEN1 flap cleavage, fluorescence, 15 min. Potency, µM (doses to about 114 µM), hits mostly inhibitors. 390,000 compounds, 0.35% hits. AID 588795; further: nearly all actives have a fitted effect of over 65% in size
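FEN1 at 10 nM preincubated with compounds 15 min at room temperature, then flap DNA substrate added at 50 nM final. Signal read at 0 and 15 min; concentration-response fitted with four-parameter Hill equation.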
GALK inh confirm: confirmation of human galactokinase (GALK) inhibitors. shares compounds with Pol eta inh-1. Potency, µM (titrated, usually from 115 µM), hits mostly inhibitors. 150 compounds, 70% hits. purified GALK, Kinase-Glo ATP depletion luminescence
Redox cycling: redox cycling activity in phenol red-HRP assay | Phenol red-HRP H2O2 redox cycling, absorbance 600 nm | Potency, µM (doses to about 115 µM), actives largely listed as inhibitors | shares compounds with Pol eta inh-1 | 150 compounds, 40% hits
HEK293 viability: reduces HEK-293 cell viability in GALK counter-screen; Potency, µM (titrated, usually from 46.1 µM), hits mostly inhibitors; shares compounds with Pol eta inh-1; 170 compounds, 10% hits; HEK-293 viability, ATP luminescence (CellTiter-Glo), 24/48 h; AID 2547
Pol kappa inh-2: confirmation of human DNA polymerase kappa inhibitors; shares compounds with Pol eta inh-1; purified Pol-kappa, fluorescent strand-displacement substrate; Potency, µM, hits mostly inhibitors; 920 compounds, 76% hits
Pol eta inh-2: confirmation of human DNA polymerase eta inhibitors; shares compounds with Pol eta inh-1; Pol eta primer extension, TAMRA/BHQ fluorescence, 10 min; Potency, µM, usual class: inhibitors; 2,600 compounds, 64% hits
Large screens that a line does not name were inactive (follow-up assays come after a bar, where shown). In the library only some 2.4% were active in any assay of this set; here they are far more common. The call rests on the fitted dose curve; in most records, active means well fitted curve in the direction sought with a large enough effect; inconclusive means small, poorly fitted or top-dose-only effect, or another doubt; inactive means no such curve, though single readings can be large; an effect the other way counts as inactive or inconclusive.

COc1cccc(NS(=O)(=O)c2cc(-c3cnc(C4CC4)o3)ccc2C)c1	none (no result: WRN helicase inh)
CC(C)(C)CC(C)(C)N=C1Nc2cc(Cl)c(Cl)cc2N[C@]12C[C@H]1CCCC(=O)N3CC[C@@H](C2)[C@@H]13	POLI inh inconclusive (no result: Pol eta inh-1, POLB inh, WRN helicase inh)
COc1cc(/C=C2/C(=O)NN(c3ccc(Cl)c(Cl)c3)C2=O)cc([N+](=O)[O-])c1O	Pol eta inh-1 20µM, POLB inh 20µM, POLI inh 17.8µM, WRN helicase inh 50.1µM, FEN1 inhibitor inconclusive | GALK inh confirm 33.5µM | Redox cycling inactive | HEK293 viability inactive | Pol eta inh-2 30.1
CC1=NN(c2cccc(C(=O)O)c2)C(=O)/C1=C\C=C/c1ccccc1	Pol eta inh-1 18µM, POLI inh inconclusive, WRN helicase inh inconclusive, FEN1 inhibitor 79µM | Pol eta inh-2 27
Cc1csc(NC(=O)CSc2nc(C(C)C)nc3ccccc23)n1	none
O=C(CCN1C(=O)S/C(=C\c2cccs2)C1=O)Nc1nccs1	none
CN(C)c1ccc(/C=C/c2cc3ccccc3c[n+]2C)cc1	POLI inh inconclusive, FEN1 inhibitor inconclusive (no result: Pol eta inh-1, POLB inh, WRN helicase inh)
COc1ccccc1N1CCN(C(=O)Cn2ncc3c(=O)oc4ccccc4c32)CC1	none (no result: WRN helicase inh)
Cc1cc(CNC(=O)c2cccc3c2C(=O)c2ccc(-c4ccc(F)cc4OCc4ccccc4)cc2S3(=O)=O)c(C(F)(F)F)o1	Pol eta inh-1 20µM, Pol kappa inh-1 79µM, POLI inh 40µM, FEN1 inhibitor inconclusive (no result: POLB inh) | Pol eta inh-2 54
O=C(O)/C(=C/c1ccco1)NC(=O)c1ccc(Br)o1	Pol eta inh-1 inconclusive, POLB inh inconclusive, POLI inh inconclusive | Pol eta inh-2 60.1
Cc1ccc2[nH]c(=O)c(CN(Cc3ccco3)Cc3nnnn3Cc3ccccc3)cc2c1	none (no result: Pol eta inh-1, POLB inh, WRN helicase inh)
CCOc1ccc(C(=O)Nc2ccc(-c3nc4cc(C)ccc4o3)cc2)cc1	none (no result: WRN helicase inh)
COP(=O)(OC)c1ccc(NCc2cc(O)ccc2O)cc1	Pol eta inh-1 10µM, Pol kappa inh-1 inconclusive, POLI inh 10µM, WRN helicase inh 56.2µM, FEN1 inhibitor 79.4µM (no result: POLB inh) | Pol eta inh-2 47.8
COc1ccc(NC(=O)Cn2cc(S(=O)(=O)Cc3ccc(F)cc3)c3ccccc32)cc1OC	Pol eta inh-1 50µM, POLI inh inconclusive (no result: WRN helicase inh) | Pol kappa inh-2 inconclusive
NC(=O)Nc1ccc(/C=C2\C=Cc3ccccc32)cc1	none (no result: Pol eta inh-1, POLB inh, WRN helicase inh)
CC(=O)Oc1ccc2c(=O)c(Oc3ccccc3)coc2c1OC(C)=O	Pol eta inh-1 6.31µM, POLB inh 10µM, Pol kappa inh-1 14.1µM, POLI inh 12.6µM, WRN helicase inh inconclusive, FEN1 inhibitor inconclusive | Pol eta inh-2 inconclusive
Cc1ccc(-c2cc(C(=O)N3CC(C)CC(C)C3)c3ccccc3n2)o1 (stereo unspecified)	Pol eta inh-1 79µM, POLB inh 40µM, Pol kappa inh-1 inconclusive, WRN helicase inh 50µM | Pol eta inh-2 76
COc1ccccc1CCNC(=O)c1ccc(NC(=O)N2CC(C)Sc3ccccc32)cc1 (stereo unspecified)	POLB inh inconclusive (no result: WRN helicase inh)
O=C(O)CCN1CCc2ccccc21	Pol eta inh-1 17.8µM, POLB inh inconclusive, Pol kappa inh-1 inconclusive, POLI inh inconclusive | Pol eta inh-2 inconclusive
O=C(O)/C(=C/c1ccco1)NC(=O)c1ccccc1	Pol eta inh-1 11.2µM, POLB inh 39.8µM, POLI inh inconclusive | Pol kappa inh-2 47.4 | Pol eta inh-2 inconclusive
COc1ccc(/C=C/C(=O)O)cc1S(=O)(=O)N1CCc2ccccc2C1	Pol eta inh-1 inconclusive, POLB inh inconclusive, POLI inh inconclusive | Pol eta inh-2 inconclusive
Cc1cc(C)c(NC(=O)COC(=O)c2cccc3c2C(=O)c2ccccc2C3=O)c(C)c1	none
COc1cccc(NC(=O)Cn2cc(S(=O)(=O)N3CCCC3)c(S(=O)(=O)N3CCCC3)c2)c1	Pol eta inh-1 89µM, POLB inh inconclusive, POLI inh inconclusive (no result: WRN helicase inh) | Pol kappa inh-2 38 | Pol eta inh-2 inconclusive
O=C(c1ccc2nc(-c3ccco3)c(-c3ccco3)nc2c1)N1CCN(c2ncccn2)CC1	Pol eta inh-1 inconclusive, POLB inh 40µM, Pol kappa inh-1 inconclusive, POLI inh inconclusive, WRN helicase inh 45µM | Pol eta inh-2 inconclusive
O=C(O)CNc1ccccc1C(=O)O	Pol eta inh-1 20µM, POLI inh inconclusive | Pol eta inh-2 60
COC/C=C/C1=CC2=CC(=O)C(C)(OC(=O)c3cnc4ccccc4n3)C(=O)C2=CN1CCOC (stereo unspecified)	POLI inh inconclusive (no result: POLB inh)
O=C(NCCc1ccccc1)c1ccc2c(=O)[nH]c3c(C(=O)NCC4CCCO4)sc(=S)n3c2c1 (stereo unspecified)	Pol kappa inh-1 inconclusive, POLI inh inconclusive, FEN1 inhibitor inconclusive | GALK inh confirm 38µM | Redox cycling inactive | HEK293 viability inactive
CC(C)c1ccc(C(=O)C[N+]2(C)CCOCC2)cc1	none (no result: Pol eta inh-1, POLB inh, WRN helicase inh)
Cc1ccc(S(=O)(=O)Nc2ccccc2C(=O)Nc2nc(-c3ccc(F)cc3)cs2)cc1	Pol eta inh-1 89µM, Pol kappa inh-1 inconclusive, POLI inh inconclusive, WRN helicase inh inconclusive | Pol eta inh-2 inconclusive
O=C1C2C(C(=O)N1/N=C/c1ccc([N+](=O)[O-])o1)C1C=CC2C12CC2 (stereo unspecified)	Pol eta inh-1 inconclusive
Nc1c(C(=O)N/N=C/c2ccc(F)cc2)oc2nc(-c3ccccc3)cc(-c3ccco3)c12	none
COc1cc(C(=O)NNC(=O)c2ccc(NC(C)=O)cc2)cc(OC)c1OC	none
COc1ccccc1C(=O)Nc1nc2ccc(S(C)(=O)=O)cc2s1	none
NCCCC[C@@H]1NC(=O)[C@H](CCC(=O)O)NC(=O)c2cc([N+](=O)[O-])cc(I)c2OCC[C@@H](C(N)=O)NC1=O	Pol eta inh-1 14.1µM, Pol kappa inh-1 25.1µM, POLI inh inconclusive | Pol eta inh-2 30.1
Cc1ccc(C2C=C(c3ccccc3)Nc3nc(NS(=O)(=O)c4ccc(C)cc4)nn32)cc1 (stereo unspecified)	Pol eta inh-1 inconclusive (no result: WRN helicase inh) | Pol kappa inh-2 inconclusive
COc1ccc(C2=Nn3c(nnc3-c3ccccc3OC)SC2)cc1O[C@H]1CCOC1	none (no result: Pol eta inh-1, POLB inh, Pol kappa inh-1, POLI inh, WRN helicase inh, FEN1 inhibitor) | Pol kappa inh-2 2.67
CC1CCC(N2CC(=O)N(C3CCCCC3)C(c3ccc(Cl)cc3)C2=O)CC1 (stereo unspecified)	none (no result: WRN helicase inh)
O=C(Nc1cc([N+](=O)[O-])ccc1O)c1cccc(C(=O)Nc2cc([N+](=O)[O-])ccc2O)c1	Pol eta inh-1 inconclusive, FEN1 inhibitor inconclusive | Pol eta inh-2 inconclusive
O=C1[C@H](Cc2ccccc2)NC/C=C\C[C@@H](c2ccc(Cl)cc2)N1Cc1ccccc1	none (no result: Pol eta inh-1, POLB inh, WRN helicase inh)
